Records with an inconclusive call do not appear. Activity calls are given as the source filed them. The call rests on the fitted dose curve; in most records, active means well fitted cell-killing curve with a large enough effect; inconclusive means small, poorly fitted or top-dose-only effect; inactive means flat fitted curve, though single readings scatter.
Test: Cell Viability - LYMP2-018 (AID 985);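 further: compound exposure lasted 24 hr at 37 °C; nearly all actives have a fitted effect of over 50% in size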
Conditions: LYMP2-018 lymphoblastoid cells, viability (qHTS); series mostly up to 92.2 µM
Description: NIH Chemical Genomics Center [NCGC]
NIH Molecular Libraries Screening Centers Network [MLSCN]
National Institutes of Environmental Health Sciences [NIEHS]
National Toxicology Program [NTP]
We have developed a 1536-well cell-based assay for quantitative high throughput screening (qHTS) against a number of cell lines to determine in vitro cytotoxicity of small molecules. This particular assay uses a human lymphoblastoid cell line (LYMP2-018) purchased from Coriell Institute for Medical Research.
NCGC Assay Protocol Summary:
The CellTiter-Glo luminescent cell viability assay (Promega) is a homogeneous method to measure the number of viable cells in culture. The end point readout of this assay is based on quantitation of intracellular ATP, an indicator of metabolic activity, using the luciferase reaction. Luciferase catalyzes the oxidation of beetle Luciferin to oxyluciferin and light in the presence of ATP. The luminescent signal is proportional to amount of ATP present.
Using the CellTiter-Glo luminescent cell viability assay, the amount of cellular ATP was measured in the lymphoblastoid cell line with complete culture medium following compound treatment for 24 hours. The assay was performed in opaque white Kalypsys 1536-well plates. In the screen, tetraoctylammonium bromide was used as positive control. Library compounds were measured for their ability to cause acute toxicity in the cell line, as reflected by a decrease in intracellular ATP levels, in a concentration-dependent manner. […] AC50 values were determined from concentration-response data modeled with the standard Hill equation.
qHTS protocol for CellTiter Glo lymphoblastoid cellular assay
[Step] [Parameter] [Value] [Description]
1. Reagent; 5 uL; 2500 lymphoblastoid cells/well
2. Time; 5 hr; 37 C incubation
4. Controls; 23 nL; Tetraoctylammonium bromide 6.4pM to 92 uM
5. Time; 24 hr; 37 C incubation
6. Reagent; 5 uL; CellTiter Glo reagent
7. Time; 30 min; Room Temperature
8. Detection; Luminescence; Viewlux plate reader
Keywords: cell viability, cytotoxicity, lymphoblastoid cell line, luminescence, NTPHTS, NTPHTS_NCGC, NIEHS, DSSTox, MLSMR, MLSCN, NIH Roadmap, qHTS, NCGC
With `FC(F)(F)c1ccc(Cl)cc1` the Potency was “inactive”.
With `O=[N+]([O-])C(Br)Br` the Potency was 12.6 µM (active).
For `Nc1ccccc1C(=O)OCCc1ccccc1`, the Potency was “inactive”.
In the case of `Oc1c(Br)c(Br)c(Br)c(Br)c1Br`, the Potency is reported as “inactive”.
With `C[C@@H]1CC[C@@]2(OC1)O[C@H]1[C@@H](O)[C@H]3[C@@H]4CC[C@H]5C[C@@H](O[C@@H]6O[C@H](CO)[C@H](O[C@@H]7O[C@H](CO)[C@@H](O)[C@H](O[C@@H]8OC[C@@H](O)[C@H](O)[C@H]8O)[C@H]7O[C@@H]7O[C@H](CO)[C@@H](O)[C@H](O[C@@H]8O[C@H](CO)[C@@H](O)[C@H](O)[C@H]8O)[C@H]7O)[C@H](O)[C@H]6O)[C@H](O)C[C@]5(C)[C@H]4CC[C@]3(C)[C@H]1[C@@H]2C` the Potency was 25.1 µM (active).
For `O=Nc1ccc(Nc2ccccc2)cc1`, the Potency was 3.98 µM (active).
For `c1ccc2cc3c(cc2c1)-c1cccc2cccc-3c12`, the Potency was “inactive”.
For `[Cd+2].[Cl-].[Cl-]`, the Potency was “inactive”.
For `O=C(CCl)c1ccccc1`, the Potency was 10 µM (active).
In the case of `CN(C)c1ccc(N=O)cc1`, the Potency is reported as 1.26 µM (active).
For `CC(=O)[O-].CC(=O)[O-].O.O.[Cd+2]`, the Potency was “inactive”.
For `[CH3][Hg][Cl]`, the Potency was 3.16 µM (active).
In the case of `ClC1=C(Cl)C2(Cl)C3C(Cl)C(Cl)CC3C1(Cl)C2(Cl)Cl` (configuration not stated), the Potency is reported as “inactive”.
For `Clc1ccc(C(c2ccc(Cl)cc2)C(Cl)Cl)cc1`, the Potency was “inactive”.
In the case of `C=CC(=O)OCC(CO)(COC(=O)C=C)COC(=O)C=C`, the Potency is reported as 3.98 µM (active).
With `ClC1=C(Cl)C(Cl)(Cl)C(Cl)=C1Cl` the Potency was 7.94 µM (active).
In the case of `c1cc(OCC2CO2)cc(OCC2CO2)c1` (configuration not stated), the Potency is reported as 31.6 µM (active).
With `N#CSCSC#N` the Potency was 7.94 µM (active).
For `O=C(O)C1C(C(=O)O)C2(Cl)C(Cl)=C(Cl)C1(Cl)C2(Cl)Cl` (configuration not stated), the Potency was “inactive”.
For `CCCCCCCCn1sccc1=O`, the Potency was 5.01 µM (active).
With `C#CCO` the Potency was “inactive”.
In the case of `OC(c1ccc(Cl)cc1)(c1ccc(Cl)cc1)C(Cl)(Cl)Cl`, the Potency is reported as “inactive”.
In the case of `CC/C(=C(\c1ccccc1)c1ccc(OCCN(C)C)cc1)c1ccc(O)cc1`, the Potency is reported as 39.8 µM (active).
In the case of `N#CC(Cl)Cl`, the Potency is reported as 12.6 µM (active).
For `O=C1C2(Cl)C3(Cl)C4(Cl)C(Cl)(Cl)C5(Cl)C3(Cl)C1(Cl)C5(Cl)C24Cl` (configuration not stated), the Potency was 50.1 µM (active).
With `CC(C)CC(C)Nc1ccc(Nc2ccccc2)cc1` (configuration not stated) the Potency was 31.6 µM (active).
In the case of `O=[N+]([O-])c1cc(C(F)(F)F)cc([N+](=O)[O-])c1Cl`, the Potency is reported as 31.6 µM (active).

— PubChem BioAssay (NCATS)
Potency means the concentration at half of the fitted maximal effect.
